Source: PubChem BioAssay
In the library only some 11% were active in any assay of this set; here they are far more common.
JMJD2A Tudor inh – JMJD2A Tudor domain (human) inhibition. AlphaScreen JMJD2A-Tudor / H3K4me3 peptide binding. Potency, µM (series often up to 114 µM), inactives show top-dose activity change, negative = inhibition, most hits filed as inhibitors. 390,000 tested, 4.4% active. AID 504339; also: potency is read from the fitted curve at half-maximal effect; % is scaled to controls: 0 for no effect and ±100 for the full control effect; nearly all actives have a fitted effect of over 50% in size
Target sequence (O75164 whole entry, looked up, the tested form may be a part): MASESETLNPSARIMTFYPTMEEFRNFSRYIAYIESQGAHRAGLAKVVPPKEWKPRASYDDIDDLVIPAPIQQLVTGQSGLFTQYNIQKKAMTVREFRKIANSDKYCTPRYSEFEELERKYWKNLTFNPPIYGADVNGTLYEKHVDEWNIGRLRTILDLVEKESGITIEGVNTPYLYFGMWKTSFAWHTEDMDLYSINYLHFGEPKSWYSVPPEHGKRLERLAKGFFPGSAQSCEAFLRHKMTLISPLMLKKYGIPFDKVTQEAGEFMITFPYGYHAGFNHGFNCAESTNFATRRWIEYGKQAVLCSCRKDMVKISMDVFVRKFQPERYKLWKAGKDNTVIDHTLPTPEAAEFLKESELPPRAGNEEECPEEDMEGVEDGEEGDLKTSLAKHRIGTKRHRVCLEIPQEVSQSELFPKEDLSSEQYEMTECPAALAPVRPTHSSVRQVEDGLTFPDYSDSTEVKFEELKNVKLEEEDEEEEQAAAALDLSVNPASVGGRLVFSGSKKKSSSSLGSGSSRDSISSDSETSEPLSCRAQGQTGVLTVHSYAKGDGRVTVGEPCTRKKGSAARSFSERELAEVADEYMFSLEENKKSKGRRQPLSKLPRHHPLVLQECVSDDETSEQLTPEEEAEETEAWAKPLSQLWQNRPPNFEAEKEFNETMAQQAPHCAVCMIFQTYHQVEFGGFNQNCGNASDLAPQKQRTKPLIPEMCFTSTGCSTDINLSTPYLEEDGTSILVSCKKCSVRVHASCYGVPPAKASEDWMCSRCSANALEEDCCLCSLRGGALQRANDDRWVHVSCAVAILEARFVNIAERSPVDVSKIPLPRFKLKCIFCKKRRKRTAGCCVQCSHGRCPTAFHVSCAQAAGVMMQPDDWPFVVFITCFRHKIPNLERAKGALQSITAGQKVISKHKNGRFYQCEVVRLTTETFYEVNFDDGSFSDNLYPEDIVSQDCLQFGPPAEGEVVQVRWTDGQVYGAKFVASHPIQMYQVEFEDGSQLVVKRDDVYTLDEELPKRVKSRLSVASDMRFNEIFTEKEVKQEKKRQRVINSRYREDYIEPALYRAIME
HP1b chromo inh – inhibitors of HP1-beta chromodomain binding to methylated histone tails; P83916; Potency, µM (doses to about 114 µM), without a hit: at the top dose activity change, negative = inhibition, hits mostly inhibitors; 390,000 tested, 0.56% active; AlphaScreen HP1-beta / biotin-H3K9me3 peptide binding; also: potency is read from the fitted curve at half-maximal effect; nearly all actives have a fitted effect of over 70% in size
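Compound inhibition of the preformed complex between 50 nM HP1-beta and 50 nM biotinylated H3K9me3 peptide was read by AlphaScreen. Buffer was PBS pH 7.4 with 0.01% Tween-20. Incubations ran 30 min at room temperature, with 10 ug/mL donor/acceptor beads.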
PI5P4K alpha inh – blocks human PI5P4K alpha kinase activity | max response, % | 330,000 tested, 1.2% active | P48426 | PI5P4Kalpha enzyme, ADP-Glo luminescence, 60 min; active compounds read low; active = max response of -50% or lower; inconclusive = between -30% and -50%; inactive = -30% or higher; also: value at the top dose of about 77 µM; % is scaled to controls: 0 for no effect and ±100 for the full control effect
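Quantitative HTS of the MLSMR library against PI5P4Kalpha with substrate. ATP added last at 5 microM final; room temperature, 60 minutes. Remaining ATP depleted, ADP converted and read as luminescence.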
BAZ2B block – blocks human BAZ2B. Q9UIF8. AlphaScreen BAZ2B-H3K14Ac peptide displacement. Potency, µM (titrated, usually from 114 µM), for inactives: at the highest dose activity change, negative = inhibition, most hits filed as inhibitors. 360,000 tested, 4.4% active. AID 504333; also: potency is read from the fitted curve at half-maximal effect; % is scaled to controls: 0 for no effect and ±100 for the full control effect; nearly all actives have a fitted effect of over 60% in size
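Multi-concentration screen (max 110 uM) measuring displacement of acetylated histone H3 peptide from BAZ2B by AlphaScreen, using 50 nM protein, 50 nM peptide and 10 ug/mL streptavidin donor plus Ni-chelate acceptor beads.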
G9a inh – G9a (human) methyltransferase inhibition; G9a H3K9 monomethylation, AlphaScreen, 2 h; Potency, µM (top dose mostly 102 µM), for the others: top-dose activity, negative = inhibition, actives largely listed as inhibitors; 350,000 tested, 8.8% active; AID 504332; also: potency is read from the fitted curve at half-maximal effect; % is scaled to controls: 0 for no effect and ±100 for the full control effect; nearly all actives have a fitted effect of over 75% in size
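Compounds were preincubated with 20 nM G9a for 15 min, after which biotinylated H3K9 peptide (500 nM) and SAM (20 uM) started a 2 h room-temperature reaction. Monomethylated product was quantified by antibody-based AlphaScreen chemiluminescence.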
L3MBTL1 inh-1 – blocks human L3MBTL1. AlphaScreen L3MBTL1–H3K9me1 peptide binding. Potency, µM (top dose mostly 57.1 µM), without a hit: top-dose activity, negative = inhibition, usual class: inhibitors. 230,000 tested, 0.66% active; also: potency is read from the fitted curve at half-maximal effect; % is scaled to controls: 0 for no effect and ±100 for the full control effect; nearly all actives have a fitted effect of over 60% in size
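AlphaScreen proximity signal between nickel-chelate acceptor and streptavidin donor beads (final 10 ug/mL) reports binding of 50 nM L3MBTL1 to 75 nM biotin-H3 K9me1 peptide; complex incubated with compounds 30 min at room temperature; cefsulodin titration as control.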
L3MBTL1 inh-2 – L3MBTL1 binding inhibition validated | Potency, µM, hits mostly inhibitors | AID 540279 | L3MBTL1 methyl-lysine binding inhibition, biochemical qHTS | shares compounds with L3MBTL1 inh-1 | 500 tested, 91% active; also: potency is read from the fitted curve at half-maximal effect; nearly all actives have a fitted effect of over 70% in size
L3MBTL1 ctr – interferes with AlphaScreen signal in L3MBTL1 counterscreen | shares compounds with L3MBTL1 inh-1 | AlphaScreen counterscreen, signal inhibition | Potency, µM (highest dose often 57.1 µM), without a hit: at the top dose activity change, negative = inhibition, most hits filed as inhibitors | 500 tested, under 10 active | AID 602224; also: potency is read from the fitted curve at half-maximal effect; 0% is about no effect
Starred values were filed as active, the others as inactive; ? = inconclusive; nt = not tested or not shown; [ ] = another dose, or the depositor's remark. Unless noted, calls follow the shape of the dose curve; as a rule, active = well fitted curve in the direction sought with a large enough effect; inconclusive = small, poorly fitted or top-dose-only effect, or another doubt; inactive = no such curve, though single readings can be large; an effect the other way counts as inactive or inconclusive.

SMILES | JMJD2A Tudor inh | HP1b chromo inh | PI5P4K alpha inh | BAZ2B block | G9a inh | L3MBTL1 inh-1 | L3MBTL1 inh-2 | L3MBTL1 ctr
S=C(NCCCN(Cc1ccc(Cl)cc1)c1ccc(-c2ccccc2)cn1)NCCCN(Cc1ccc(Cl)cc1)c1ccc(-c2ccccc2)cn1 | ? | -7% | nt | nt | nt | nt | nt | nt
Cc1ccnc(NS(=O)(=O)c2ccc(NC(=O)Cc3cccs3)cc2)n1 | 32µM* | -33% | -83* | 50µM* | 5%[12.7 µM] | 32µM* | 2.7* | -1%
Cc1cc(C)c(S(=O)(=O)Nc2ccncc2)cc1C | -3% | 27% | 5 | 2% | nt | 7% | nt | nt
Cc1ccc(C(=O)NCC(=O)NCCCc2ccccc2)s1 | -1% | 14% | 1 | 2% | ? | nt | nt | nt
O=c1c(-c2cc(-c3ccc(F)cc3)nc3c2COc2ccc(Cl)cc2-3)coc2ccc(F)cc12 | -15% | 9% | nt | -26% | 11%[59 µM] | nt | nt | nt
CC(C)(CS(=O)(=O)[O-])NC(=O)CC[N+](C)(C)CCO | 3.2µM* | 8.9µM* | ? | 2.8µM* | ? | 3.5µM* | 1.2* | -1%
COc1ccc(C2=Nn3c(nnc3-c3ccccn3)SC2)cc1OC | 45µM* | 47% | -5 | 20µM* | ? | 25µM* | ? | -19%
Cc1cc(C)n2c(Nc3ccc4c(c3)OCCO4)c(-c3ccccn3)nc2n1 | nt | nt | -10 | nt | nt | nt | nt | nt
Cc1cc(/C=C(/C#N)c2nc3ccccc3[nH]2)c(C)n1-c1cc(C(=O)O)cc(C(=O)O)c1 | 25µM* | ? | -79* | 40µM* | 13µM* | 3.5µM* | 1.5* | -15%
CCCc1nc2sc3c(SCC(=O)NCc4ccco4)ncnc3c2c2c1CCC2 | 22µM* | ? | nt | 28µM* | 40µM* | 14µM* | 19* | 3%
CCOC(=O)C1=C(COC(=O)/C=C/c2ccco2)NC(=O)NC1C (centres undefined) | 28µM* | ? | -54* | 50µM* | 28%[0.501 µM] | 7.9µM* | 8.4* | -1%
Nc1cc2c(cc1[N+](=O)[O-])OCO2 | ? | -12% | -60* | 56µM* | 50µM* | 32µM* | 8.4* | 10%
O=c1c2ccccc2nc2n1CCC2 | 14µM* | -57% | -3 | 14µM* | -22%[0.501 µM] | 28µM* | 24* | ?
COc1ccccc1/C=C1\NC(=S)N(CC2CCCO2)C1=O (centres undefined) | -24% | -4% | nt | -38% | -12%[59 µM] | nt | nt | nt
Cc1ccc(C)c(N2CCN(CCCNC(=O)c3cnn(-c4ccccc4Cl)c3C3CCN(C(=O)OC(C)(C)C)CC3)CC2)c1 | ? | 7% | nt | -30%[57.1 µM] | ? | nt | nt | nt
CCS(=O)(=O)N1CCN(C(=O)c2cccc(OC)c2)CC1 | -2% | 28% | -4 | nt | 6%[59 µM] | 3% | nt | nt
COC(=O)Cc1cc(=O)n(-c2nc3ccccc3[nH]2)[nH]1 | 18µM* | 27% | nt | 7.9µM* | 6%[59 µM] | 13µM* | 6.7* | ?
Cc1cc(=O)oc2c(CN3CCC(C)CC3)c(O)c(Cl)cc12 | -28% | -6% | ? | ? | -41%[59 µM] | 32µM* | 11* | 15%
CCN(CC)Cc1c(O)c(Cl)cc2c(C)cc(=O)oc12 | -33% | ? | ? | 56µM* | ? | 22µM* | 15* | 3%
COC(=O)\C(C(C)=O)=C(/C=C/C=C/C=C/N(C)C)N(C)C | 11µM* | ? | 1 | 18µM* | 32µM* | 7.1µM* | 3* | ?
COc1ccccc1N1CCN(C(=O)c2ccc3nc(-c4ccco4)c(-c4ccco4)nc3c2)CC1 | ? | -29% | -16 | ? | 10µM* | 28µM* | 19* | -2%
O=C(c1cccs1)N1CCN(CCc2ccccc2)CC1 | -13% | 30% | nt | 9% | -33%[59 µM] | 3% | nt | nt
O=C(NCc1cccnc1)C1CCN(Cc2cc3ccccc3n2Cc2ccccc2)CC1 | ? | 13% | nt | ? | -5%[59 µM] | nt | nt | nt
Cc1ccc(S(=O)(=O)Cc2ccc(C(=O)N3CCN(Cc4ccccc4)CC3)o2)cc1 | nt | nt | nt | 50µM* | 45µM* | 32µM* | 15* | 3%
Cc1cc(O)c2c(C)c(CC(=O)N3CCCCC3)c(=O)oc2c1 | 1% | 35% | nt | -2% | ? | nt | nt | nt
SMILES | JMJD2A Tudor inh | HP1b chromo inh | PI5P4K alpha inh | BAZ2B block | G9a inh | L3MBTL1 inh-1 | L3MBTL1 inh-2 | L3MBTL1 ctr
CC1=NOC(=O)/C1=C\c1ccc(-c2ccc(Br)cc2C(=O)O)o1 | -15% | -5% | -22 | ? | nt | 22µM* | 27* | 2%
C(=N\N1CCN(Cc2ccccc2)CC1)/c1cccnc1 | -14% | 17% | -4 | -25% | ? | -14% | nt | nt
CCc1c(C)c(C#N)c2nc3ccccc3n2c1Nc1cccc(C(F)(F)F)c1 | -11% | 29% | nt | -4% | 11%[59 µM] | nt | nt | nt
Cc1cc(N(C)/N=C/c2ccccc2O)nc(-c2ccccc2O)n1 | 1% | 48% | 6 | 2% | ? | -3% | nt | nt
O=C(O)c1ccc(S(=O)(=O)Nc2ccc(O)c(Sc3nc4ccccc4s3)c2)cc1 | 89µM* | 3% | ? | ? | nt | 22µM* | 7.5* | -5%
O=C(Nn1cc(C(=O)Nc2ccccc2F)c2ccccc2c1=O)c1cnccn1 | 28µM* | 23% | 3 | 28µM* | -18% | 40µM* | ? | 36%
CC(C)c1ccc2c(c1)-c1ccccc1S(=O)(=O)N2CC(=O)N1CCCCC1 | -16% | 39% | nt | -11% | -29%[59 µM] | nt | nt | nt
CC(=O)c1ccccc1NS(=O)(=O)c1cccc2nsnc12 | ? | ? | ? | 50µM* | 50µM* | 32µM* | 27* | 7%
Cc1ccc(/C=c2\sc3nc(-c4ccco4)nn3c2=O)o1 | -16%[11.4 µM] | 22µM* | -69* | 50µM* | 18µM* | 7.9µM* | 17* | 1%
CC(C)(C)OC(=O)N1CCC(c2c(C(=O)N3CCC(c4ccccc4)C3)cnn2-c2cccc(Cl)c2)CC1 (centres undefined) | ? | 28% | nt | -10%[57.1 µM] | -33%[59 µM] | nt | nt | nt
CCOC(=O)c1ccccc1NC(=O)CCOc1ccccc1 | 98% | 171% | nt | 128% | 38%[59 µM] | nt | nt | nt
N#Cc1ccc(C(C(=O)NC2CCCCC2)n2c(=O)c(-c3cc4ccccc4[nH]3)nc3ccccc32)cc1 (centres undefined) | nt | nt | -3 | nt | nt | nt | nt | nt
COc1ccccc1CNC(=O)C1CCN(c2nc3ccc(Cl)cc3[nH]2)CC1 | -24% | 20%[57 µM] | nt | -1% | 0%[59 µM] | nt | nt | nt
O=C(O)c1cc(-c2ccc(/C=C3\NC(=O)N(c4ccccc4)C3=O)o2)ccc1Cl | 56µM* | -4% | ? | 79µM* | 45µM* | 20µM* | 3* | 3%
